These results are taken from PubChem BioAssay (NCI).

Structures are written as SMILES. “And” between values parts separate entries of the source, which are not always exact repeats. Identical values can stand only once. Compounds without any hit were thinned out: in the full panel of roughly 79,000, 15% have a hit. Unmarked numbers belong to inactive results. The source made the active and inactive calls. Rule as the data show it: active = growth inhibition above about 70%; inactive = the rest.

Test [1] can be described thus: NCI Yeast Anticancer Drug Screen. Data for the rad50 strain (AID 155).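 Also: 0% = growth of vehicle-only cultures of the same strain.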 The following applies: S. cerevisiae rad50 strain growth inhibition, hits give high values; at 50.0 µM unless noted. Summed up: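 Growth of the mutant yeast was measured after compound exposure and referenced to vehicle-treated cultures.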
A short description of test [2]: NCI Yeast Anticancer Drug Screen. Data for the mec2-1 strain (AID 157). As to conditions: S. cerevisiae mec2-1 strain, hits give high values; at 50.0 µM unless noted. The gist of the method: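 Each compound was tested on mec2-1 yeast, a strain altered in DNA damage repair or cell cycle control. Growth inhibition is reported relative to vehicle.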
A short description of test [3]: NCI Yeast Anticancer Drug Screen. Data for the sgs1 mgt1 strain (AID 161).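 Also: 0% = growth of cultures given vehicle only.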 As to conditions: S. cerevisiae sgs1 mgt1 strain, hits give high values; at 50.0 µM unless noted. The gist of the method:
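Mutant yeast exposed to compound; growth scored against vehicle-only wells.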

Test [4] can be described thus: NCI Yeast Anticancer Drug Screen. Data for the cln2 rad14 strain (AID 165).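 Also: 0% = growth equal to vehicle treated cultures.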 The following applies: S. cerevisiae cln2 rad14 strain, hits give high values; at 50.0 µM unless noted. The gist of the method:
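Test compounds were added to cln2 rad14 yeast cultures; inhibition of growth was then determined by comparison with vehicle treatment.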

Test [5] in a line: NCI Yeast Anticancer Drug Screen. Data for the bub3 strain (AID 167). The following applies: S. cerevisiae bub3 mutant strain, hits give high values; at 50.0 µM unless noted. The gist of the method:
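Whole-cell yeast assay. The mutant strain was incubated with compounds, and growth inhibition was determined by comparison with vehicle-treated cells.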

Test [6] is described as follows: NCI Yeast Anticancer Drug Screen. Data for the mlh1 rad18 strain (AID 175). The following applies: S. cerevisiae mlh1 rad18 strain growth inhibition, hits give high values; at 50.0 µM unless noted. The gist of the method: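 Inhibition values reflect reduced growth of mutant yeast versus vehicle-treated controls following compound exposure; the mutations affect DNA damage repair.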

As to `O=C(Nc1ccc(Cl)c(Cl)c1)Oc1cccc(NC(=S)Nc2ccccc2)c1`, the growth inhibition was 36.9% in test [1]; 90.2% (active) in test [2]; 93% (active) in test [3]; 91.5% (active) in test [4]; 69.8% in test [5]; 94.7% (active) in test [6].

On to `Cc1ccc(NC(=O)CC/C(CC(=O)c2ccc(F)cc2)=N\NC(=O)C(=O)NN)cc1C`, for which the growth inhibition in test [1] was -11.3%; in test [2] it was -5.2%; in test [3], -9.55%; in test [4], -3.3%; in test [5] it was -1.7%; in test [6], -1.25%.

As for `COC(=O)C1Cc2c([nH]c3ccccc23)C=N1` (stereo not given), the growth inhibition in test [1] was 65.3%; in test [2] it was 31.2%; in test [3], 55%; in test [4] it was 45.5%; in test [5], 14.8%; in test [6] it was 62.6%.

In the case of `CC(C)(C)C(=O)NC(OC(NC(=O)C(C)(C)C)C(=O)C(C)(C)C)C(=O)C(C)(C)C` (stereo not given), the growth inhibition in test [1] was 4.05%; in test [2], 6.25%; in test [3] it was -21.4%; in test [4], -0.6%; in test [5] it was -0.1%; in test [6], 21%.

Regarding `COc1cc(OC)c(NC(=O)C2=C(C)NC(C)=C(C(=O)Nc3cc(Cl)c(OC)cc3OC)C2c2cccc([N+](=O)[O-])c2)cc1Cl`, the growth inhibition in test [1] was 9.25%; in test [2], 23.9%; in test [3], 22.9%; in test [4], 36.1%; in test [5], 14.4%; in test [6] it was 3.7%.

Turning to `CC[N+]1(CC)CCOC(=O)C1`, the growth inhibition in test [1] is -15.8%; in test [2], -2.6%; in test [3], -3.9%; in test [4] it was 22.9%; in test [5], -19.4%; in test [6] it was -26.9%.

As for `COC1=C2CC(C)CC(OC)C(O)C(C)/C=C(\C)C(OC(N)=O)C(OC)/C=C\C=C(/C)C(=O)NC(=C(/C=N/N(C)C)C1=O)C2=O` (stereo not given), the growth inhibition in test [1] is -11.3%; in test [2] it was -63.5%; in test [3], -35%; in test [4], 3.5%; in test [5] it was -16.9%; in test [6], -25.8%.

As for `CN(C)C(=O)NCCN(CCNC(=O)N(C)C)C(=O)N(C)C`, the growth inhibition in test [1] is -1.7%; in test [2], 13.2%; in test [3] it was -0.9%; in test [4], -28.3%; in test [5] it was -18.8%; in test [6] it was -4.15%.

Consider `COc1cc(C(=O)c2cc3c(cc2C(=O)O)OCO3)cc(OC)c1OC`, for which the growth inhibition is -7.6% in test [1]; 0.85% in test [2]; 2.9% in test [3]; -30.6% in test [4]; 8.5% in test [5]; -2.05% in test [6].

On to `CNc1cc([N+](=O)[O-])ccc1Br`, for which the growth inhibition in test [1] was 10.2%; in test [2] it was 4.2%; in test [3], -1.1%; in test [4], -2.95%; in test [5], 7.5%; in test [6], -14.9%.

With `C=CCSCc1ccccc1`, the growth inhibition in test [1] was 4.55%; in test [2], 2.95%; in test [3], -13.6%; in test [4], 3.8%; in test [5] it was -2.15%; in test [6], 19.7%.

For the compound `Clc1ccc2[nH]ncc2c1`, the growth inhibition was 8.9% in test [1]; -36.1% in test [2]; -5.9% in test [3]; -7.95% in test [4]; 7.55% in test [5]; 18.1% in test [6].

As to `COS(=O)(=O)CC(O)(c1ccccc1)c1ccccc1`, the growth inhibition in test [1] is 12.7%; in test [2], -2.3%; in test [3], 48.8%; in test [4], -14.6%; in test [5], -5.8%; in test [6], 6.05%.

Take `CC1(C)C2=CC3(C)N(CN2c2ccccc21)c1ccccc1C3(C)C` (stereo not given): the growth inhibition in test [1] was 17.1%; in test [2], 24.4%; in test [3], 18.8%; in test [4], 7%; in test [5], 12.9%; in test [6], 15.9%.

`COc1ccc(C)cc1NC(=O)OCCCl`: the growth inhibition in test [1] is 3.1%; in test [2], 2.35%; in test [3], 2.65%; in test [4], 5.95%; in test [5] it was 11.1%; in test [6], -5.3%.

Consider `NC(=O)NCCCC(N)C(=O)O` (stereo not given), for which the growth inhibition is 7.7% and -23.9% in test [1]; -16.2% and -16.6% in test [2]; -5.85% and -13.1% in test [3]; -2.4% and 2.9% in test [4]; 9.45% and -39.5% in test [5]; -10.4% and -14.9% in test [6].

`CC1(C)COC1(c1ccccc1)c1cccnc1` (stereo not given): the growth inhibition is -45.1% in test [1]; -11.4% in test [2]; -14.1% in test [3]; -39.2% in test [4]; 8.15% in test [5]; -16.8% in test [6].

As for `CCCCOC(=O)C(C)OC(=O)C(C)Oc1cc(Cl)c(Cl)cc1Cl` (stereo not given), the growth inhibition in test [1] was -1.65%; in test [2], -3.95%; in test [3] it was 0.3%; in test [4], 16.9%; in test [5], 3.9%; in test [6], -0.8%.

Consider `CC1CC(=O)C(CC(=O)O)C1C(C(=O)C(=O)Nc1c(C#N)cccc1[N+](=O)[O-])[N+](=O)[O-]` (stereo not given), for which the growth inhibition is -37.7% in test [1]; -16.6% in test [2]; -43% in test [3]; 15.8% in test [4]; -43.8% in test [5]; -36.8% in test [6].

As to `NS(=O)(=O)c1ccc(N=Nc2ncccc2O)cc1`, the growth inhibition in test [1] is 19.4%; in test [2] it was 3.4%; in test [3], -12.3%; in test [4] it was -30.6%; in test [5], -44%; in test [6], 20.6%.
